Measured values: article PMC13494018

Molecular target: VTCN1, Q7Z7D3
Sequence (Q7Z7D3 whole entry): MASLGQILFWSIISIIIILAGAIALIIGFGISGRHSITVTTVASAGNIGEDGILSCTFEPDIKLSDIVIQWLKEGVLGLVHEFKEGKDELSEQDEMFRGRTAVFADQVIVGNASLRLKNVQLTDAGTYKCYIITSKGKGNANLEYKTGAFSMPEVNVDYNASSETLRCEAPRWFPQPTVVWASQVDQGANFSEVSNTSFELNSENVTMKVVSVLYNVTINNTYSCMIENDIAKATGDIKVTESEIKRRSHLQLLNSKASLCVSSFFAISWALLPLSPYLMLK

Binder	binding in a display sort
d4r4_design_ppi_2_dldesign_0_cycle1_af2pred (protein) DEKAKKAAEEAKKVAKEGREKLKEAEKLMKEGKYKEAAKLAAEVAKKAKEKAEEAEKISKSVAPYALLLENVADAAKALAKEAKEKI	not found (inactive)
d4r3_design_ppi_258_dldesign_0_cycle1_af2pred (protein) AAEEARKAKIQKMADRLLELSKKYGISLEDMKDMMSFSATDPADKAVGLALLDAGHAELAAAKAAEAARAEALAA	not found (inactive)
d4r4_design_ppi_58_dldesign_0_cycle1_af2pred (protein) MEELKKAEEEAKKAVEEAKKYAELIAEGKSEEGIEKIKKIAEELKKKGKETTPEAAKIYEKAVKEIAKIAHEGLEKRAEKEAK	not found (inactive)
d4r4_design_ppi_102_dldesign_0_cycle1_af2pred (protein) EEEKVKKAAEKAIKLAKETAEKAYKAAKKVKDKEYKEKFKEITLLALEAKALARAGKALGNKELVEAAKKLAEEAKEKLEKLEKEAE	not found (inactive)
d4r4_design_ppi_87_dldesign_0_cycle0_af2pred (protein) AEENKAEGAKEAAEDAIEAALKKAEEDPEEGLKAAEKVKERVKKRAEEVEETEYGKKVGKEIKKKAEKALKEIEKKAKAAKAAK	not found (inactive)
d4r4_design_ppi_90_dldesign_0_cycle1_af2pred (protein) MTKEEAERMIKILKERLEKIKKAGKEKGEEMQKIAKELEEALKKAEEAFKKDPEKAGAYFQEARQIAAEGEFKEK	not found (inactive)
d4r4_design_ppi_105_dldesign_0_cycle1_af2pred (protein) MEEIKKEVEETTKKAKEKLKELEKEAEKAGVKEAVEVAKKGKEKVEKLAKKAEKAVKEGNKNYALAKIDAIKDTTEAAEKQVKKLIKA	not found (inactive)
d4r4_design_ppi_79_dldesign_0_cycle1_af2pred (protein) AGKAAYEKLKANMERREKKAEEAEKKDKKLGKFEAEKGIEFSKHAAEAAKKKAAEDPAYKEAAKYAKEAEEKFKKKLKELEK	not found (inactive)
d4r3_design_ppi_402_dldesign_0_cycle1_af2pred (protein) EEEEKKKAEELKKFLEEQNKKRKEVAELAKKYPEVAPYAKAYAKAQNEAFEYYDVDKEKSAKALAEAEKYEAKINALLAKL	not found (inactive)
d4r4_design_ppi_58_dldesign_0_cycle0_af2pred (protein) EEELKKAKEEAEKAIKEAEEAAKKIEEGEAREGVKKIREIKKKLEEKGKESTPEAKKIYKEAAKKIAEIAHEGLEKRAEKKAK	not found (inactive)
d4r4_design_ppi_128_dldesign_0_cycle0_af2pred (protein) ESEKKYKELKEELEKAYKEAKKAILEASKLKPEEAKKKMEEILEEFKKKAYELISKALEQSADYGRELAKLAQEYYKELEELAKKLL	not found (inactive)
d4r4_design_ppi_227_dldesign_0_cycle1_af2pred (protein) GFKTKATAESGYERMKSIYEAFAKLGPKSPIYKEGAEKMKEYAEKLKELENSTEEEIEKLSKEGIEVGKKLKAEAEAK	not found (inactive)
d4r4_design_ppi_2_dldesign_0_cycle0_af2pred (protein) DEKAKKMAEEARKAAEEGRKALKEARKLAKEGELEKAAKLAEETAKKAEEKAKEAEKLSKKVAPEALRLLGVADAAKTAAEEFKKKL	not found (inactive)
d4r3_design_ppi_270_dldesign_0_cycle1_af2pred (protein) SAEEEKKKLLAIADEYAAKVKEAAADLEKAGAVLKEGITELVKLGAPNSVIAYLISKAVKAVGSKIMPYADEAIDEALKA	not found (inactive)
d4r4_design_ppi_229_dldesign_0_cycle1_af2pred (protein) EKEEKKKEAKELAEEAKKLAEELAKAAEEDLEKAKELYKKAKEAAGKAIKLAKEAGDKETAKEASENNFKAHENYAEGKFK	not found (inactive)
d4r4_design_ppi_129_dldesign_0_cycle1_af2pred (protein) MEKVTEARDVALEAAGILELAGIKVPEYRKELSEKAKEAIREVAEAGREALEKGEEEYEKLEKVAEKVYKEAKKKAEEALKKKE	not found (inactive)
d4r4_design_ppi_34_dldesign_0_cycle1_af2pred (protein) AEELVKEAAKHIQEARSLINAAEQYVKLGKEKLEEAKEDLKKAEEHIEKAKELAKKAKEAGADEEDVKKLEEAIEKAKKKLEEVKKLI	not found (inactive)
d4r4_design_ppi_229_dldesign_0_cycle0_af2pred (protein) EKEEKIKKAKELAEKAKELAKKLKEAGEKDLEKAKKLLKEAREAAKKAIELAKEAGDEELAKKASDEQAKAQEAYAEAKAK	not found (inactive)
d4r3_design_ppi_464_dldesign_0_cycle1_af2pred (protein) SVSLEEQEARALARTYAEIAEKKIKEAPKDKELAEKIAKEVLEEAKKAAKDLPEYEEYTIELAEKRLKEILEKYAKKA	not found (inactive)

Binder	binding in a display sort
d4r4_design_ppi_213_dldesign_0_cycle1_af2pred (protein) GALEEAKKLVEEAAKLAEEGKLEEAKEKLKKAMDLAAEHEDPEVVREIAREAKKIVELAEKKKKEKEEKEKKEK	not found (inactive)
d4r4_design_ppi_123_dldesign_0_cycle1_af2pred (protein) AAEAAKAAAAAALAKKAAQSSPEKARAYRKEAGALIAELSPAAAAAAAAAAQDAYADGVAEKVLSELEEKKKKE	not found (inactive)
d4r3_design_ppi_308_dldesign_0_cycle1_af2pred (protein) MEAEKKAEKALEELKKAAKKLEELAKKGGSVEEAEELNEKVLELRSEAKFYASKADEEFGKKVKEEAKKALEKAREAYKKLKE	not found (inactive)
d4r4_design_ppi_123_dldesign_0_cycle0_af2pred (protein) SEAEKKTKEAAKLAYEAAKSNPEKGREYRKKAGELIATLSPEEAKKAAAEAQDAYAEGRAEKKLEELKKREEEK	not found (inactive)
d4r3_design_ppi_383_dldesign_0_cycle0_af2pred (protein) SSLASELNEKKAEERGLEYAKKRLDEKAKKALELAKQVPEVAAEVKKLVDEGKALLEKGDIGGAFAKMDEALKLAEKALAA	not found (inactive)
d4r4_design_ppi_222_dldesign_0_cycle1_af2pred (protein) SLEKLKEYLENAEKERKKVLEAAKEARELAKKGEEEEAKKYLGNAVTDARLNLNEAAYDAGLDTSIGNKLAKEFGAEGEKIFK	not found (inactive)
d4r4_design_ppi_225_dldesign_0_cycle0_af2pred (protein) AELRERAEAAERRFEAAKARLKEALEKGDKSRAYGEAFRLKHIAEVARRLAAEVRAAATTEEQRELAERLEELAREAEALAEEALKK	not found (inactive)
d4r3_design_ppi_239_dldesign_0_cycle0_af2pred (protein) EEKAKEAEKKSKEYREKARELAEDVRNPELGRERAREEGKKTEEEIEAWLAEKAKEAQELRQESAEYDAKAIILK	not found (inactive)
d4r3_design_ppi_300_dldesign_0_cycle1_af2pred (protein) SSAELTKEAKAKVEAAGAAADAAAAADPAAGAAAYTEAAQLALQESAKLDASKENKEAAEEMRKKGKEFAAKAKALRA	not found (inactive)
d4r3_design_ppi_266_dldesign_0_cycle0_af2pred (protein) MEEKGNEVIERAKKKLEEGKKLAKEGELLKGYALAQSAEARAENAAEAAEKAGLEEVAKKAKEVAKEAKAAAEEIEKKRKEAEA	not found (inactive)
d4r4_design_ppi_34_dldesign_0_cycle0_af2pred (protein) VQKLIDEAAQEIQEARAHISGAEQYVLMGKEYLPEAKKDLEEAEKHIKKAKELTKKAKEAGADEEEIKKLEKAIEKAEARLEEVKKMM	not found (inactive)
d4r3_design_ppi_381_dldesign_0_cycle1_af2pred (protein) GSSDELEKKTETKAYRSLSTKKAKEYSKDKELVKKIEEEAKTYEGALKARKETEEIVKEVKKKEEEEKKKKE	not found (inactive)
d4r3_design_ppi_239_dldesign_0_cycle1_af2pred (protein) MEEAEKALKKAEELRAEAKRLGEIVSNPELGKKEAAKAGKKTPEEIEAWLKEVAAKAQELREEAAEYEAKAIRIK	not found (inactive)
d4r4_design_ppi_225_dldesign_0_cycle1_af2pred (protein) DELREQAERAKKRFEEAEKKLKEALEKGDKKEAIKYAERLKHLAEVAEKLAEEVEAAATNPETKELAERLKELAKRAKKLAEEALKK	not found (inactive)
d4r4_design_ppi_157_dldesign_0_cycle1_af2pred (protein) SKEEARKRGLESAEELKELVEEGIPVEAVGAIAASDVEWLMKYPYGEYAAEALIEALEKYNPVMGEKAREAYEEAKERKAK	not found (inactive)
d4r4_design_ppi_128_dldesign_0_cycle1_af2pred (protein) SSAEQAAKLRAELDAAAAAAAAAIAAAAGLTPAAAAAASAATIAAYKATASALIDAAFELSSDYGRSIAKAAKEKLAALEAQAAALA	not found (inactive)
d4r4_design_ppi_180_dldesign_0_cycle1_af2pred (protein) DDFEKALEELKKAGELLPEAAEIAEEAIKKATASKDLKEAAKILLEAAKKIAKIAKEAGNEEAAKAAAAAAQYARQLKAAA	not found (inactive)
d4r4_design_ppi_44_dldesign_0_cycle1_af2pred (protein) AKAKEEGKKLAKEATEEAKKLLDKAKEEVKKGGTYEEVKKYVDKGKEAAKKYGAKAKELPETAADVAKVIQDFYEESNEALAEAKRL	not found (inactive)
d4r3_design_ppi_300_dldesign_0_cycle0_af2pred (protein) SAEELAKKAKEEVEKAEKEAEEAAAKDKKAGAAKYAEAAQLAYQKAGELDASKENKEEAEEMRERGRELAKKARELEA	not found (inactive)
